The record followed here is PubChem BioAssay AID751 (NMMLSC, 2007).

In all, about 24,000 compounds went through this assay and about 40 (0.2%) were called active. The sample as a whole holds a higher share of actives than the screen did. Values without a mark were called inactive.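 The calls were made as follows: active = inhibition of disassembly above about 33% (limit read from the data); inconclusive = likely self-fluorescent, control bead median signal at least 40; inactive = the rest.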

This assay deals with 26S proteasome (yeast, GFP-tagged, ATP-dependent disassembly). The experiment in a line: inhibitors of ATP-driven 26S proteasome dissociation, primary screen, biochemical, bead-based flow cytometry, GFP-tagged proteasome (AID 751).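 Also: plate controls were ATP control with full disassembly for no effect and ATP-gamma-S intact proteasomes for full effect; higher percent means more bead fluorescence retained so stronger block of disassembly.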 To be noted: anti-FLAG beads, hits give high values, concentration not given here. For orientation: In flow cytometry, cells or beads pass a laser one at a time.
On to `O=C(NCC(c1cccnc1)N1CCN(c2ccccc2)CC1)Oc1ccccc1` (stereo not given), for which the inhibition of disassembly is 44.6% (active).

On to `COc1ccccc1N1CCN(C(CNC(=O)Oc2ccccc2)c2cccnc2)CC1` (stereo not given), for which the inhibition of disassembly is 19.4%.

As to `Cc1cccc(-n2c(C)nc3cc(C(=O)N4CCC5(CC4)OCCO5)ccc32)c1`, the inhibition of disassembly was 1.69%.

For the compound `CC(C)c1ccc(O)c(CN2CCN(c3ccccc3)CC2)c1`, the inhibition of disassembly is 0.72%. In the case of `CCOC(=O)C1=C(C)OC(N)=C(C(=O)OC)C12C(=O)Nc1ccc(Br)cc12` (stereo not given), the inhibition of disassembly is -0.24%.
